Screens from PubChem BioAssay.
Sampled rows, rich in hits. Any-hit rate of the full collection: about 0.32%.
SNCA expr inhib: Primary qHTS assay for inhibitors of alpha-synuclein gene (SNCA) expression; HEK-293 SNCA-luciferase knock-in, luminescence, 24 h; Potency, µM (titrated, usually from 57.2 µM), actives largely listed as inhibitors; hit rate 0.17% among 140,000; AID 1671194, 2021; also: nearly all actives have a fitted effect of over 45% in size
GPT2 inhibitor: Primary qHTS assay for inhibitors of Glutamate pyruvate transaminase 2 (GPT2); Alanine aminotransferase 2 (Homo sapiens), Q8TD30; Recombinant GPT2, coupled pyruvate oxidase/HRP Amplex Red fluorescence; Potency, µM (top dose mostly 57.7 µM), hits mostly inhibitors; hit rate 0.25% among 100,000; AID 1671188, 2021; also: nearly all actives have a fitted effect of over 60% in size
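Fluorescence read-out: pyruvate from GPT2 turnover coupled to pyruvate oxidase, HRP and Amplex Red (0.2mM ThPP, 0.2U/mL PO and HRP, 50uM Amplex final). Substrates 250uM a-KG, 2mM L-alanine; enzyme 10ng/uL; 30 min RT.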
HEK293 viab: GF-AFC viability counterscreen for inhibitors of alpha-synuclein gene (SNCA) expression; HEK-293-SNCA-luc viability, GF-AFC fluorescence, 24 h; Potency, µM (series often up to 57.1 µM), usual class: cytotoxic; hit rate 0.12% among 150,000; AID 1671193, 2021; also: nearly all actives have a fitted effect of over 30% in size
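HEK-293-SNCA-luc cells (1500/well) plated 24 h, then exposed 24 h to a dilution series; GF-AFC added 30 min at 37C, fluorescence 405/540 nm; normalised to medium-only and DMSO wells, Hill fit.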
A number is an active result; . = inactive; ? = inconclusive; / = no result shown; ! = not active in a repeat; [ ] = remark or other dose. Calls follow the shape of the dose curve; as a rule, active = well fitted curve in the direction sought with a large enough effect; inconclusive = small, poorly fitted or top-dose-only effect, or another doubt; inactive = no such curve, though single readings can be large; an effect the other way counts as inactive or inconclusive.

SMILES	SNCA expr inhib	GPT2 inhibitor	HEK293 viab
O=C1Nc2ccccc2CN(Cc2ccc(F)cc2)C12CCNCC2	.	.	.
COc1cc2nc(N3CCN(C)CC3)nc(NC3CCN(Cc4ccccc4)CC3)c2cc1OC	/	.	?
Cc1ccc(NC(=O)c2ccc(N(Cc3ccccc3)S(C)(=O)=O)cc2)cc1	.	/	2.8µM
CCNc1cc(N2CCC(CCC(=O)NCc3ccc(OC)cc3)CC2)ncn1	?	.	.
C[C@@]12C(=O)OC(=O)[C@@]1(C)C1CCC2O1	15µM	.	?
O=C(NCC(F)F)c1nc2cccnc2n(C2CC2)c1=O	.	.	.
CCCOc1ccc(C(=O)Nc2c(C(=O)c3ccc(C)cc3)oc3ccccc23)cc1	.	/	.
Cc1coc2c1C(=O)C(=O)c1c-2ccc2c(C)cccc12	.	2.24µM!	?
Cc1nn2c(c1-c1ccccc1[S+](C)(=O)[O-])N(CCC(C)C)CCC2	3.2µM	.	?
OC[C@@H]1CNC[C@H]1C1CCN(Cc2cccc(Cl)c2F)CC1	.	.	.[12.5 µM]
COc1ccc(Nc2ccnc(N3CCC(NC(=O)Cc4ccc(C(F)(F)F)cc4)CC3)n2)cc1	?	?	.[12.5 µM]
CCOC(=O)c1c(C)c(-c2ccccc2)n(CC(=O)NC2CCCCC2)c1C	.	/	.
CCS(=O)(=O)c1ncc(Cl)c(C(=O)N(Cc2ccccc2)Cc2ccco2)n1	?	/	8.9µM
COc1ccccc1-c1cccc(CN2CCCC(C(=O)NCc3cccc(Cl)c3)C2)c1 (configuration not stated)	.	.	?
CCCNC(=O)[C@H]1O[C@H]1C(=O)N[C@H](C(=O)N1CCC[C@@H]1C(=O)OC)C(C)CC (some centres not stated)	?	.	22µM
CC1=C[C@@H](CNCc2ccccc2F)[C@H](C(C)C)C[C@H]1Cc1nc2c(C)cccc2[nH]1	?	.	?
CCN(CC)C(=S)SSC(=S)N(CC)CC	?	11µM!	?
Cc1ccc(C)c(N2CCN(c3nc4ccccc4c(=O)n3-c3ccccc3)CC2)c1	2.5µM	/	.
CCC(C)NC(=O)C1CCN(C(=O)c2ccc(-c3ccccc3OC)cc2)CC1 (configuration not stated)	?	.	.[12.5 µM]
COc1cc([C@H]2Oc3cc([C@H]4Oc5cc(O)cc(O)c5C(=O)[C@@H]4O)ccc3O[C@@H]2CO)ccc1O	.	.	.
CCC(CC)C(=O)NC[C@@H]1C=C(C)[C@H](Cc2nc3ccc(C)cc3[nH]2)C[C@H]1C(C)C	?	.	?
O=C(CCl)Nc1cccc(NC2=NS(=O)(=O)c3ccccc32)c1	/	.	30µM
COCCCNC(=O)c1cccc2c1CCN2C(=O)Nc1cccc(C)c1	3.5µM	.	.
COc1cc(OC)cc(-c2nn(-c3ccc(C)cc3C)c(OC(C)=O)c2-c2ccc(NC(C)=O)cc2)c1	.	13µM	.
Cc1ccc(-n2c(=O)c3c4c(sc3n(Cc3ccccc3F)c2=O)CCC4)cc1C	28µM	/	.
SMILES	SNCA expr inhib	GPT2 inhibitor	HEK293 viab
CN(Cc1ccccc1)Cc1cn([C@H]2CO[C@H]3[C@@H]2OC[C@@H]3NS(=O)(=O)Cc2ccccc2)nn1	.	.	.
COc1cccc(NC(=O)CCc2nc(-c3cccs3)no2)c1	.	/	.
O=C(NCc1cccs1)C1CCCCN1Cc1ccc(-c2ccsc2)cc1 (configuration not stated)	?	.	?
Cc1ccc2nc(C3CCN(Cc4ccc(-c5cccs5)cc4)CC3)[nH]c(=O)c2c1	?	.	.
Cc1cc(C)cc(-c2ccc(CN3CCCC(NC(=O)c4ccccc4F)C3)cc2)c1 (configuration not stated)	.	.	.[12.5 µM]
COc1ccc(C2C(=O)N(C3CCCCC3)CC(=O)N2CCC2=CCCCC2)cc1 (configuration not stated)	22.4µM	/	?
C=CC(=O)Nc1ccc(CN2C(=O)N(c3cc(OC)cc(OC)c3)Cc3cnc(Nc4ccc(N5CCN(C)CC5)cc4)nc32)cc1	/	.	18.9µM
COc1c/c(=C2\C=c3ccccc3=N2)[nH]/c1=C\c1[nH]c(C)cc1C	/	.	4.74µM
O=C(c1ccc(-c2cccs2)cc1)N1CCC(N[S+](=O)([O-])c2ccccc2)CC1	.	.	.[12.5 µM]
Cc1ccc(C)c(Cn2c(=O)n(-c3ccccc3)c(=O)c3c4c(sc32)CCCC4)c1	.	/	.
C#CCNC(=O)C1CCN(c2nccc(Nc3ccccc3Cl)n2)CC1	.	.	.[12.5 µM]
COc1cccc(CN(C)Cc2ccccc2C(F)(F)F)c1	.	.	.
O=C(NC1CC1)C1CCCCN1Cc1ccc(-c2ccsc2)cc1 (configuration not stated)	.	.	.
